Results as given in PubChem BioAssay AID1159580 (chemical genetic matrix, 2015).
About 2,000 (36%) of roughly 5,500 compounds were called active. Another 18% or so got no clear call; they are omitted. Cut-off read from the data, not from the text of the source: active = normalized growth mostly below about 0.91 (no sharp cut-off); inconclusive = no clear call, values can overlap the other calls; inactive = mostly above about 0.92. The list shows a part of the results.

Test: chemical genetic growth profiling, strain panel (AID 1159580);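 note: tested at 20 µM; growth read once vehicle control cultures reached saturation at 30 °C; 1 = growth at the plate median or of vehicle wells; lower values mean less growth of the strain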
Conditions: growth OD
[1] = S. cerevisiae deletion strains, locus YJR075W, strain HOC1, hits give low values
[2] = S. cerevisiae deletion strains, locus YMR263W, strain SAP30, hits give low values
[3] = S. cerevisiae deletion strains, locus YMR307W, strain GAS1, hits give low values
[4] = S. cerevisiae deletion strains, locus YNL128W, strain TEP1, hits give low values
[5] = S. cerevisiae deletion strains, locus YPL055C, strain LGE1, hits give low values
[6] = S. cerevisiae deletion strains, locus YBR021W, strain FUR4, hits give low values
[7] = S. cerevisiae deletion strains, locus YBR229C, strain ROT2, hits give low values
[8] = S. cerevisiae deletion strains, locus YCL029C, strain bik1, hits give low values
[9] = S. cerevisiae deletion strains, locus YDL035C, strain GPR1, hits give low values
[10] = S. cerevisiae deletion strains, locus YDL074C, strain BRE1, hits give low values
[11] = S. cerevisiae deletion strains, locus YDL101C, strain DUN1, hits give low values
[12] = S. cerevisiae deletion strains, locus YDL134C, strain PPH21, hits give low values
[13] = S. cerevisiae deletion strains, locus YDL185W, strain tfp1, hits give low values
[14] = S. cerevisiae deletion strains, locus YDL192W, strain arf1, hits give low values
[15] = S. cerevisiae deletion strains, locus YDR101C, strain arx1, hits give low values
[16] = S. cerevisiae deletion strains, locus YDR162C, strain NBP2, hits give low values
[17] = S. cerevisiae deletion strains, locus YDR318W, strain mcm21, hits give low values
[18] = S. cerevisiae deletion strains, locus YDR388W, hits give low values
[19] = S. cerevisiae deletion strains, locus YDR502C, strain sam2, hits give low values
[20] = S. cerevisiae deletion strains, locus YER110C, hits give low values
[21] = S. cerevisiae deletion strains, locus YER155C, strain BEM2, hits give low values
[22] = S. cerevisiae deletion strains, locus YER167W, strain BCK2, hits give low values
[23] = S. cerevisiae deletion strains, locus YGL078C, strain dbp3, hits give low values
[24] = S. cerevisiae deletion strains, locus YGL086W, strain mad1, hits give low values
[25] = S. cerevisiae deletion strains, locus YGL248W, strain PDE1, hits give low values
[26] = S. cerevisiae deletion strains, locus YGR135W, strain pre9, hits give low values
[27] = S. cerevisiae deletion strains, locus YGR252W, strain gcn5, hits give low values
[28] = S. cerevisiae deletion strains, locus YHR030C, strain SLT2, hits give low values
[29] = S. cerevisiae deletion strains, locus YHR079C, strain IRE1 (second series), hits give low values
[30] = S. cerevisiae deletion strains, locus YHR094C, strain hxt1, hits give low values
[31] = S. cerevisiae deletion strains, locus YHR129C, strain ARP1, hits give low values
[32] = S. cerevisiae deletion strains, locus YHR200W, strain rpn10, hits give low values
[33] = S. cerevisiae deletion strains, locus YIL066C, strain RNR3, hits give low values
[34] = S. cerevisiae deletion strains, locus YIL073C, strain SPO22, hits give low values
[35] = S. cerevisiae deletion strains, locus YIL125W, strain kgd1, hits give low values
[36] = S. cerevisiae deletion strains, locus YIR030C, strain dcg1, hits give low values
[37] = S. cerevisiae deletion strains, locus YJL095W, strain BCK1, hits give low values
[38] = S. cerevisiae deletion strains, locus YJL134W, strain LCB3, hits give low values
[39] = S. cerevisiae deletion strains, locus YJL168C, strain set2, hits give low values
[40] = S. cerevisiae deletion strains, locus YJL187C, strain SWE1 (second series), hits give low values
[41] = S. cerevisiae deletion strains, locus YKL009W, strain mrt4, hits give low values
[42] = S. cerevisiae deletion strains, locus YKL068W, hits give low values
[43] = S. cerevisiae deletion strains, locus YKL085W, strain MDH1 (second series), hits give low values
[44] = S. cerevisiae deletion strains, locus YKL085W, strain MDH1, hits give low values
[45] = S. cerevisiae deletion strains, locus YKR001C, strain vps1, hits give low values
[46] = S. cerevisiae deletion strains, locus YLR039C, strain RIC1, hits give low values
[47] = S. cerevisiae deletion strains, locus YLR058C, strain SHM2, hits give low values
[48] = S. cerevisiae deletion strains, locus YLR102C, strain apc9, hits give low values
[49] = S. cerevisiae deletion strains, locus YLR268W, strain sec22, hits give low values
[50] = S. cerevisiae deletion strains, locus YLR371W, strain rom2, hits give low values
[51] = S. cerevisiae deletion strains, locus YLR418C, strain cdc73, hits give low values
[52] = S. cerevisiae deletion strains, locus YML016C, strain PPZ1, hits give low values
[53] = S. cerevisiae deletion strains, locus YML032C, strain rad52, hits give low values
[54] = S. cerevisiae deletion strains, locus YML124C, strain tub3, hits give low values
[55] = S. cerevisiae deletion strains, locus YMR078C, strain ctf18, hits give low values
[56] = S. cerevisiae deletion strains, locus YMR223W, strain ubp8, hits give low values
[57] = S. cerevisiae deletion strains, locus YNL067W, strain RPL9B, hits give low values
[58] = S. cerevisiae deletion strains, locus YNL233W, strain BNI4, hits give low values
[59] = S. cerevisiae deletion strains, locus YNL250W, strain rad50, hits give low values
[60] = S. cerevisiae deletion strains, locus YNL271C, strain bni1, hits give low values
[61] = S. cerevisiae deletion strains, locus YNL298W, strain CLA4, hits give low values
[62] = S. cerevisiae deletion strains, locus YNL307C, strain MCK1, hits give low values
[63] = S. cerevisiae deletion strains, locus YNR052C, strain pop2, hits give low values
[64] = S. cerevisiae deletion strains, locus YOL012C, strain htz1
[65] = S. cerevisiae deletion strains, locus YOL147C, strain pex11, hits give low values
[66] = S. cerevisiae deletion strains, locus YOR061W, strain CKA2, hits give low values
[67] = S. cerevisiae deletion strains, locus YOR069W, strain VPS5, hits give low values
[68] = S. cerevisiae deletion strains, locus YOR136W, strain idh2, hits give low values
[69] = S. cerevisiae deletion strains, locus YOR144C, strain elg1, hits give low values
[70] = S. cerevisiae deletion strains, locus YOR184W, strain ser1, hits give low values
[71] = S. cerevisiae deletion strains, locus YOR316C, strain cot1, hits give low values
[72] = S. cerevisiae deletion strains, locus YPL241C, strain CIN2, hits give low values
[73] = S. cerevisiae deletion strains, locus YPR119W, strain clb2, hits give low values
[74] = S. cerevisiae deletion strains, locus YPR141C, strain kar3, hits give low values
[75] = S. cerevisiae deletion strains, locus YPR163C, strain tif3, hits give low values
[76] = S. cerevisiae deletion strains, locus YPR167C, strain met16, hits give low values
[77] = S. cerevisiae deletion strains, strain wtn01, hits give low values

Measured: normalized growth

CC(O)C(O)[C@H]1CNc2nc(N)[nH]c(=O)c2N1 (stereo partly specified)
inactive: S. cerevisiae deletion strains, locus YAL040C, strain CLN3, hits give low values 1.04 | S. cerevisiae deletion strains, locus YCL061C, strain MRC1 (second series), hits give low values 1.01 | S. cerevisiae deletion strains, locus YDR150W, strain NUM1, hits give low values 1.02 | S. cerevisiae deletion strains, locus YDR363W, strain ESC2, hits give low values 1.01 | S. cerevisiae deletion strains, locus YER002W, strain NOP16, hits give low values 1 | [1] 1.04 | [2] 1.01 | [3] 0.995 | [4] 0.998 | S. cerevisiae deletion strains, locus YNL175C, strain NOP13, hits give low values 0.999 | S. cerevisiae deletion strains, locus YNL197C, strain WHI3, hits give low values 1.01 | S. cerevisiae deletion strains, locus YNL224C, strain SQS1, hits give low values 1 | S. cerevisiae deletion strains, locus YOR083W, strain WHI5 (second series), hits give low values 1.02 | [5] 1.04

CC1(C)C(O)CC(O)C2(C)C1CC(O)C1(C)C2CCC2(C)C(c3ccoc3)CC3OC321 (stereo unspecified)
inactive: [6] 0.936 | [7] 1.01 | [8] 1 | [9] 0.969 | [10] 0.973 | [11] 1 | [12] 0.992 | [13] 1.02 | [14] 1 | [15] 0.987 | [16] 0.998 | [17] 1 | [18] 1.01 | [19] 0.998 | S. cerevisiae deletion strains, locus YEL061C, strain CIN8, hits give low values 0.997 | [20] 1.02 | [21] 0.996 | [22] 1 | [23] 1.01 | [24] 0.99 | [25] 1 | S. cerevisiae deletion strains, locus YGR078C, strain PAC10, hits give low values 0.991 | [26] 0.997 | [27] 0.981 | [28] 1.01 | [29] 1.02 | [30] 1.01 | [31] 0.998 | [32] 1 | [33] 0.99 | [34] 1.04 | [35] 1.01 | [36] 1.02 | [37] 0.978 | [38] 0.998 | [39] 1.01 | [40] 0.996 | [41] 0.982 | [42] 1.01 | [43] 0.996 | [44] 0.996 | [45] 0.99 | [46] 1.03 | [47] 0.998 | [48] 1 | S. cerevisiae deletion strains, locus YLR262C, strain YPT6, hits give low values 1.01 | [49] 0.993 | [50] 0.994 | [51] 0.983 | [52] 1 | [53] 1.01 | [54] 1.01 | [55] 1.02 | [56] 0.989 | [2] 1.01 | [3] 0.991 | [57] 1 | [4] 0.998 | [58] 0.978 | [59] 1.01 | [60] 1.01 | [61] 1.01 | [62] 1.03 | S. cerevisiae deletion strains, locus YNL322C, strain KRE1, hits give low values 0.996 | [63] 1 | [64] 1.12 | [65] 1 | [66] 1 | [67] 1 | [68] 0.998 | [69] 1.02 | [70] 0.976 | [71] 1.01 | [5] 0.988 | [72] 0.997 | [73] 1.01 | [74] 1.02 | [75] 1.01 | [76] 1.01 | [77] 0.986 | S. cerevisiae strains, strain wild type, hits give low values 0.972

CC1(C)C(=O)C=CC2(C)C3CCC4(C)C(c5ccoc5)CC5OC54C3C(O)CC12 (stereo unspecified)
inactive: S. cerevisiae deletion strains, locus YAL013W, strain DEP1, hits give low values 0.975 | [6] 0.985 | [7] 0.995 | [8] 1.01 | [9] 0.942 | [10] 0.862 | [11] 0.958 | [12] 0.945 | [13] 1.02 | [14] 0.986 | [15] 0.98 | [16] 0.882 | [17] 0.992 | [18] 1.02 | [19] 1.01 | [20] 1.03 | [21] 0.988 | [22] 0.961 | [23] 1.02 | [24] 0.975 | [25] 0.958 | [26] 0.984 | S. cerevisiae deletion strains, locus YGR229C, strain SMI1, hits give low values 0.868 | [27] 0.981 | [28] 1 | [29] 1.02 | [30] 1.02 | [31] 0.977 | [32] 0.993 | [33] 0.926 | [34] 0.999 | [35] 0.999 | [36] 1.01 | [37] 0.884 | [38] 0.992 | [39] 1.01 | [40] 0.955 | [1] 0.981 | [41] 1.01 | [42] 1.01 | [43] 1 | [44] 1 | [45] 0.984 | [46] 0.785 | [47] 0.975 | [48] 1.01 | [49] 0.987 | S. cerevisiae deletion strains, locus YLR330W, strain CHS5, hits give low values 0.965 | [50] 1 | [51] 0.951 | [52] 0.993 | [53] 1 | [54] 1.01 | [55] 1 | [56] 0.993 | [3] 0.842 | [57] 0.978 | [4] 0.972 | S. cerevisiae deletion strains, locus YNL153C, strain GIM3, hits give low values 0.983 | [58] 0.938 | [59] 1.02 | [60] 1.01 | [61] 1.03 | [62] 1 | [63] 0.995 | S. cerevisiae deletion strains, locus YOL006C, strain TOP1, hits give low values 0.956 | [64] 1.23 | [65] 1 | [66] 0.979 | [67] 0.989 | [68] 1.02 | [69] 1.01 | [70] 0.886 | [71] 1.02 | [5] 0.928 | [72] 0.995 | [73] 1.02 | [74] 1.01 | [75] 1.02 | [76] 1 | [77] 0.993
